Measured values taken from PubChem BioAssay AID1159580 (chemical genetic matrix, 2015).
Values joined by “and” are separate entries in the source; they are usually repeats but may differ in a detail not shown here. Equal values may be shown once. In all, about 5,500 compounds went through this assay and about 2,000 (36%) were called active. Roughly 18% stayed inconclusive and do not appear here. Rule as the data show it: active = normalized growth mostly below about 0.91 (no sharp cut-off); inconclusive = no clear call, values can overlap the other calls; inactive = mostly above about 0.92. The list shows a part of the results.

Assay: chemical genetic growth profiling, strain panel (AID 1159580);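 also: tested at 20 µM; growth read once vehicle control cultures reached saturation at 30 °C; 1 = growth at the plate median or of vehicle wells; lower values mean less growth of the strain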
Conditions: growth OD

Measured: normalized growth

CC[N+](CC)(CC)CCOc1cccc(OCC[N+](CC)(CC)CC)c1OCC[N+](CC)(CC)CC
inactive: S. cerevisiae deletion strains, locus YJR066W, strain TOR1, stronger effect = lower value 0.953 | S. cerevisiae deletion strains, locus YKL009W, strain mrt4, stronger effect = lower value 0.99 | S. cerevisiae deletion strains, locus YKL068W, stronger effect = lower value 1 | S. cerevisiae deletion strains, locus YKL085W, strain MDH1 (second series), stronger effect = lower value 1.02 | S. cerevisiae deletion strains, locus YKL085W, strain MDH1, stronger effect = lower value 1.02 | S. cerevisiae deletion strains, locus YKL160W, strain elf1, stronger effect = lower value 1.04 | S. cerevisiae deletion strains, locus YKR001C, strain vps1, stronger effect = lower value 1 | S. cerevisiae deletion strains, locus YKR026C, strain gcn3, stronger effect = lower value 1.01 | S. cerevisiae deletion strains, locus YKR091W, strain srl3, stronger effect = lower value 1.02 | S. cerevisiae deletion strains, locus YLL001W, strain dnm1, stronger effect = lower value 1.04 | S. cerevisiae deletion strains, locus YLL026W, stronger effect = lower value 1.01 | S. cerevisiae deletion strains, locus YLL041C, strain sdh2, stronger effect = lower value 1.01 | S. cerevisiae deletion strains, locus YLR027C, strain aat2, stronger effect = lower value 1.02 | S. cerevisiae deletion strains, locus YLR039C, strain RIC1, stronger effect = lower value 1.11 | S. cerevisiae deletion strains, locus YLR058C, strain SHM2, stronger effect = lower value 1.03 | S. cerevisiae deletion strains, locus YLR102C, strain apc9, stronger effect = lower value 1.01 | S. cerevisiae deletion strains, locus YLR113W, strain HOG1, stronger effect = lower value 0.977 | S. cerevisiae deletion strains, locus YLR221C, strain rsa3, stronger effect = lower value 1.02 | S. cerevisiae deletion strains, locus YLR258W, strain gsy2, stronger effect = lower value 1.01 | S. cerevisiae deletion strains, locus YLR262C, strain YPT6 (second series), stronger effect = lower value 1.05 | S. cerevisiae deletion strains, locus YLR262C, strain YPT6, stronger effect = lower value 1.07 | S. cerevisiae deletion strains, locus YLR268W, strain sec22, stronger effect = lower value 1.01 | S. cerevisiae deletion strains, locus YLR320W, strain mms22, stronger effect = lower value 1.03 | S. cerevisiae deletion strains, locus YLR330W, strain CHS5, stronger effect = lower value 1.01 | S. cerevisiae deletion strains, locus YLR342W, strain FKS1 (second series), stronger effect = lower value 0.996 | S. cerevisiae deletion strains, locus YLR342W, strain FKS1, stronger effect = lower value 1.02 | S. cerevisiae deletion strains, locus YLR357W, strain rsc2, stronger effect = lower value 1 | S. cerevisiae deletion strains, locus YLR370C, strain arc18, stronger effect = lower value 1.01 | S. cerevisiae deletion strains, locus YLR371W, strain rom2, stronger effect = lower value 1.01 | S. cerevisiae deletion strains, locus YLR384C, strain iki3, stronger effect = lower value 1.02 | S. cerevisiae deletion strains, locus YLR418C, strain cdc73, stronger effect = lower value 1.02 | S. cerevisiae deletion strains, locus YML016C, strain PPZ1, stronger effect = lower value 1.01 | S. cerevisiae deletion strains, locus YML032C, strain rad52, stronger effect = lower value 1 | S. cerevisiae deletion strains, locus YML120C, strain ndi1, stronger effect = lower value 1.03 | S. cerevisiae deletion strains, locus YML124C, strain tub3, stronger effect = lower value 1.01 | S. cerevisiae deletion strains, locus YMR058W, strain fet3, stronger effect = lower value 1.01 | S. cerevisiae deletion strains, locus YMR078C, strain ctf18, stronger effect = lower value 1.02 | S. cerevisiae deletion strains, locus YMR125W, strain sto1, stronger effect = lower value 1.01 | S. cerevisiae deletion strains, locus YMR129W, stronger effect = lower value 1.01 | S. cerevisiae deletion strains, locus YMR205C, strain PFK2, stronger effect = lower value 1.03 | S. cerevisiae deletion strains, locus YMR223W, strain ubp8, stronger effect = lower value 1.02 | S. cerevisiae deletion strains, locus YMR231W, strain pep5, stronger effect = lower value 1.01 | S. cerevisiae deletion strains, locus YMR263W, strain SAP30, stronger effect = lower value 0.995 | S. cerevisiae deletion strains, locus YMR307W, strain GAS1, stronger effect = lower value 1.02 | S. cerevisiae deletion strains, locus YNL067W, strain RPL9B, stronger effect = lower value 1.01 | S. cerevisiae deletion strains, locus YNL071W, strain lat1, stronger effect = lower value 1.01 | S. cerevisiae deletion strains, locus YNL128W, strain TEP1, stronger effect = lower value 1.02 | S. cerevisiae deletion strains, locus YNL153C, strain GIM3, stronger effect = lower value 1.01 | S. cerevisiae deletion strains, locus YNL175C, strain NOP13, stronger effect = lower value 0.987 | S. cerevisiae deletion strains, locus YNL183C, strain NPR1, stronger effect = lower value 0.969 | S. cerevisiae deletion strains, locus YNL197C, strain WHI3, stronger effect = lower value 0.987 | S. cerevisiae deletion strains, locus YNL209W, strain ssb2, stronger effect = lower value 1.02 | S. cerevisiae deletion strains, locus YNL224C, strain SQS1, stronger effect = lower value 0.997 | S. cerevisiae deletion strains, locus YNL233W, strain BNI4, stronger effect = lower value 1.02 | S. cerevisiae deletion strains, locus YNL248C, strain rpa49, stronger effect = lower value 1 | S. cerevisiae deletion strains, locus YNL250W, strain rad50, stronger effect = lower value 1.05 | S. cerevisiae deletion strains, locus YNL271C, strain bni1, stronger effect = lower value 1.01 | S. cerevisiae deletion strains, locus YNL298W, strain CLA4, stronger effect = lower value 1.01 | S. cerevisiae deletion strains, locus YNL307C, strain MCK1, stronger effect = lower value 1.02 | S. cerevisiae deletion strains, locus YNL322C, strain KRE1 (second series), stronger effect = lower value 1.02 | S. cerevisiae deletion strains, locus YNL322C, strain KRE1, stronger effect = lower value 1 and 1.01 | S. cerevisiae deletion strains, locus YNR049C, strain mso1, stronger effect = lower value 1.02 | S. cerevisiae deletion strains, locus YNR052C, strain pop2, stronger effect = lower value 1.02 | S. cerevisiae deletion strains, locus YOL006C, strain TOP1, stronger effect = lower value 1.04 | S. cerevisiae deletion strains, locus YOL012C, strain htz1 0.763 | S. cerevisiae deletion strains, locus YOL147C, strain pex11, stronger effect = lower value 1 | S. cerevisiae deletion strains, locus YOR001W, strain rrp6, stronger effect = lower value 1 | S. cerevisiae deletion strains, locus YOR061W, strain CKA2, stronger effect = lower value 1.01 | S. cerevisiae deletion strains, locus YOR069W, strain VPS5, stronger effect = lower value 1.01 | S. cerevisiae deletion strains, locus YOR070C, strain gyp1, stronger effect = lower value 1.02 | S. cerevisiae deletion strains, locus YOR080W, strain dia2, stronger effect = lower value 1.02 | S. cerevisiae deletion strains, locus YOR083W, strain WHI5 (second series), stronger effect = lower value 0.998 | S. cerevisiae deletion strains, locus YOR083W, strain WHI5, stronger effect = lower value 1.04 | S. cerevisiae deletion strains, locus YOR106W, strain vam3, stronger effect = lower value 1.02 | S. cerevisiae deletion strains, locus YOR136W, strain idh2, stronger effect = lower value 1 | S. cerevisiae deletion strains, locus YOR144C, strain elg1, stronger effect = lower value 1.01 | S. cerevisiae deletion strains, locus YOR184W, strain ser1, stronger effect = lower value 1.04 | S. cerevisiae deletion strains, locus YOR231W, strain MKK1, stronger effect = lower value 1 | S. cerevisiae deletion strains, locus YOR265W, strain rbl2, stronger effect = lower value 1.01 | S. cerevisiae deletion strains, locus YOR270C, strain vph1, stronger effect = lower value 1.04 | S. cerevisiae deletion strains, locus YOR290C, strain snf2, stronger effect = lower value 0.958 | S. cerevisiae deletion strains, locus YOR316C, strain cot1, stronger effect = lower value 1.02 | S. cerevisiae deletion strains, locus YPL051W, strain arl3, stronger effect = lower value 1.01 | S. cerevisiae deletion strains, locus YPL055C, strain LGE1, stronger effect = lower value 1.02 | S. cerevisiae deletion strains, locus YPL078C, strain atp4, stronger effect = lower value 1.02 | S. cerevisiae deletion strains, locus YPL106C, strain sse1, stronger effect = lower value 1.02 | S. cerevisiae deletion strains, locus YPL240C, strain hsp82, stronger effect = lower value 1 | S. cerevisiae deletion strains, locus YPL256C, strain CLN2, stronger effect = lower value 1.05 | S. cerevisiae deletion strains, locus YPR119W, strain clb2, stronger effect = lower value 1.02 | S. cerevisiae deletion strains, locus YPR141C, strain kar3, stronger effect = lower value 1.02 | S. cerevisiae deletion strains, locus YPR163C, strain tif3, stronger effect = lower value 1.02 | S. cerevisiae deletion strains, locus YPR167C, strain met16, stronger effect = lower value 1.02 | S. cerevisiae deletion strains, strain wtn01, stronger effect = lower value 0.996 | S. cerevisiae strains, strain wild type, stronger effect = lower value 1.01
